107 sequences from PubChem BioAssay AID1508600 (Functional Genomics Laboratory (NCATS/FGL), 2020) can be followed below.

Out of some 53,000 sequences screened, about 3,700 (7%) were called active.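 Rule for the calls: active = gene knockdowns whose robust z-score for IL-1 alpha signal is at least 2 or at most -2, so actives lie on both sides; inactive = the rest.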 Only a selection was taken, and actives are over-represented in it overall.

The test is described as follows: Components of the Cytosolic LPS Sensing Pathway: Gene Identification via Genome-wide siRNA Screen.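 Note: robust z of the log signal after scaling to non-targeting control siRNA wells of the plate.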 The conditions noted are these: RAW264.7 macrophages, IL-1a HTRF, actives lie on both sides, screened at 100 nM (by protocol), cells primed 5 h with Pam3CSK4 first. The essentials:
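Using IL-1a HTRF as read-out, the screen measured release from RAW264.7 cells after 48h siRNA knockdown (100 nM), 5 h Pam3CSK4 priming and 24 h cytosolic LipidA. Values were expressed relative to negative-control wells as robust z-scores.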
A general note: TR-FRET usually uses a lanthanide donor and a delayed reading to cut background.
Turning to GCAUUAAGCACGAGAAAAATT against Slc18a2, the z-score was 0.575 (inactive). Regarding GCUCACAACAUGAGAGUCATT against Atp6v0e, the z-score is -0.539 (inactive). As to CCCAUCAUUCCUUUCUUACTT against Ndfip2, the z-score was 0.193 (inactive). The value for GGUGAAGAGUGAUUUUAAUTT against Il10 was 1.03 (inactive); that for GGCUCACAAGGAAGAGAUCTT against Cstad was -0.29 (inactive); that for GGUACCAUCCGGAAUACAATT against Zdhhc19 was 3.95 (active). Turning to GGAUGAAAGUUGUAUGUAUTT against Ctsk, the z-score is -0.606 (inactive).

For the sequence GCCAAGAUCCCACCAGUUATT against Neurl1b, the z-score is 0.639 (inactive). Consider GCUCCUUAGAGAGAGUAUUTT against Sod3, for which the z-score is -0.399 (inactive). The value for CGAGCUGGAUCUGUUUAGATT against Nsmce1 was 0.357 (inactive); that for CCUCUACAUCCAGGAAUGATT against Map4k1 was -0.546 (inactive); that for CCUUACCCUGUGUAUCUUUTT against Naa80 was -0.0307 (inactive).

For the sequence GGAUAGAGCACAGAUCCAGTT against St8sia5, the z-score was 2.38 (active).

On to CCAGUCACUAUUUGAGUGUTT against Erg, for which the z-score was 1.9 (inactive). Regarding GGAGGAUCCUGCUAUUCCATT against 4930583K01Rik, the z-score is -2.24 (active). As to GGCCACUUGCCUAUUGUGATT against Anxa6, the z-score is -0.343 (inactive). With GGAGAAAUACAACUGAAAATT against Pcdhb7, the z-score is -0.0269 (inactive). Take CCUGAUGCAACACAGGUCCTT against Zbtb26: the z-score is 0.352 (inactive). Turning to “GGGCAGGGACAUUAGUCAUTT against Zfp106”, the z-score was 2.88 (active). As to GGCGGUUUCACCUAUACAATT against Rspo4, the z-score was 0.821 (inactive). The value for GCAUGGACAAAUGUCCCUGTT against Lce1f was -0.24 (inactive); that for GGCAGCAGCAAGUUUCUUCTT against Rbm38 was -2.31 (active); that for GGUGAUCAAGGACAUUUAATT against Psma5 was 0.0545 (inactive). As for CCAUGUCAGUUACAAUGCGTT against Gja6, the z-score was 1.54 (inactive). Regarding GGUUGAAGUCACAAAAGAATT against Prkg1, the z-score is -0.619 (inactive). For GGCAUUCACCAUACAAUGATT against Ufm1, the z-score was 0.687 (inactive). Then GGAUGAAGGAACUAAAUAUTT against Cog3, with -2.15 (active); and GCAUGAUGGUGCGCUUAAGTT against Ngdn, with -0.187 (inactive); and CCACUGUGCUCAAUUUGCATT against Slc9a2, with -0.372 (inactive). CGUAUCAACAUCUCAGAAGTT against Pcbp2: the z-score was -0.632 (inactive).

On to GGGACCCAAGGAUAUGAAUTT against Rbsn, for which the z-score was 0.6 (inactive). Regarding CCCUUUCAUUGUGCAUUAATT against Hdhd2, the z-score is -2.22 (active). Then GGGAACUUUUUUGAUGGGCTT against Psmb2, with -1.13 (inactive); and CCCUAACAAACCCUAUUAUTT against Kdm6b, with -1.49 (inactive). Consider CUUACCACCCUGAGUUUCATT against Olfr1066, for which the z-score was -3.2 (active). The value for GGGAUUGUAUGAGUGCACATT against Coa4 was 0.657 (inactive).

As for GGUCUCAGUUUCUCAGAAUTT against Siglece, the z-score is -1.62 (inactive). As for GGUCCUGAUGUUGAAGGCATT against Rinl, the z-score was 0.647 (inactive).

GGACACCUACUUGGUAUUGTT against Epor: the z-score is -0.632 (inactive).

For CGUGGUCUUCACGAUUGGATT against Pde4c, the z-score was 3.71 (active). With GGAGUGUUGCCAGUUCCUATT against Tctn2, the z-score is -0.434 (inactive). As for GCCACUGAUGUAAGGCUCATT against Lurap1l, the z-score is 0.871 (inactive).

Consider GCCUAUGGGUCAUUUCAAATT against Dock11, for which the z-score was -0.968 (inactive). With GGAAAAAGCGGAAAUUCAGTT against Pgbd5, the z-score was -0.276 (inactive). Take CCAUACAAUAAGAGUGCUATT against Clec4a4: the z-score was 0.936 (inactive).

As for “GCACAACUCAGAAGUAAUUTT against Ghr”, the z-score is 0.271 (inactive).

With CCACUCAAGCGGUAAGGAUTT against Slc22a1, the z-score was 4.16 (active). As to GCUGUUUUGUCUCCAGCCCTT against Zbtb20, the z-score was -0.118 (inactive).

Turning to GGCCUUAUCGGCAGAUAUUTT against Tmem44, the z-score is -1.24 (inactive). CCAUCUGAUUAAUGGCUUCTT against Tm7sf2: the z-score is 1.03 (inactive). As for GGAACACAUUACCUCAAUUTT against Lipt2, the z-score was -0.705 (inactive).

On to CGGAUCUGAGAUAAAGACGTT against Arsj, for which the z-score is 1 (inactive). For the sequence GGGCUACAUUCCUUCCAAUTT against Frk, the z-score is 5.59 (active). CCUGAGCUAGAAUCUCAGATT against Zmat2: the z-score was 0.715 (inactive). Regarding GGCCAAAUGAAGUCAAAAGTT against Srsf12, the z-score is -0.212 (inactive). Then CGAGUGUGAGCUACAGCGUTT against Agrn, with 2.74 (active). Then GGAACCUACCUCACCUUUGTT against Fscn3, with -0.749 (inactive). For GGCUGAUGGAAAUCCUUAATT against Ctif, the z-score is 0.0158 (inactive). Then GGUUGGAAUUGUGCAAUAATT against Fbxo48, with 0.164 (inactive); and GGAAACCAUUGAAGAUGUUTT against Psmd13, with -1.2 (inactive). In the case of GCUCAACUUGGAAUUGGAGTT against Arhgap29, the z-score is 2.28 (active). For the sequence “GGAUACAGAAGGUUUUCUUTT against Abcd4”, the z-score is -0.137 (inactive). On to CCUGAGACAUACUUAAUGUTT against Anapc10, for which the z-score is 0.747 (inactive). In the case of GGGACUAUAAGGAACCAGGTT against Fmo3, the z-score is -0.35 (inactive). For the sequence GGAGAUGAAGCUCUGGAUATT against Spock2, the z-score was 0.132 (inactive). The value for GGCCAUCGAACUCAAUCUCTT against Lrrc57 was 0.243 (inactive); that for GGACUUUGAUCAGCUGUCUTT against Tmem17 was -2.12 (active). For GGCUCCUACCAAUCUCACUTT against Calcr, the z-score was -0.548 (inactive). Regarding GGAGGCAGUGUUUUGUCAATT against Fgd4, the z-score was -0.912 (inactive). Then GGUUGUUAAGCUGAAGCAATT against Prkacb, with -0.219 (inactive); and CCAGAAAUUGACAAAAAGUTT against Etfa, with 0.492 (inactive); and “GGAUGGACUCUGUUCCUGUTT against Susd2”, with 0.956 (inactive). Regarding GGUAGAAUACCUUCAGAUUTT against Ercc4, the z-score was 2.81 (active). GGUCUGAUUCACCAUAAUUTT against Sspn: the z-score is 0.313 (inactive). Then GCACCUUGUCAACCAUUACTT against Kctd7, with 0.842 (inactive).

On to GGCCCGUCACAUGAAGAAGTT against Ip6k3, for which the z-score is 0.238 (inactive).

For the sequence GGUUCUUAGGAGUUAACUCTT against Klf16, the z-score was 2.71 (active). With AACCAGUCCUUGAAAAGAGTT against Olfr128, the z-score was -1.01 (inactive).

In the case of CCUUAGGAUAGAAACAAAGTT against Mypn, the z-score is 1.01 (inactive). Turning to CGGGAUAUCAUUCUCCAUATT against Lnpep, the z-score was 0.62 (inactive). As for GGUGGUCUACUUCACCGCATT against Slc6a20a, the z-score is 0.466 (inactive). Consider GCCGUUCUGCUAUCACAACTT against Scrn2, for which the z-score is -0.531 (inactive). On to GGAGAUGAGGUGAAGUGGATT against Acsm4, for which the z-score was -0.213 (inactive).

As for CGAUGAUAAAACGAACAAGTT against Plppr5, the z-score is 2.78 (active). Turning to GGAUUCUGAGAAAUCAAGATT against Serpinb12, the z-score was -0.376 (inactive). In the case of GGCAUAUGUUGAAACUAUUTT against Sel1l3, the z-score was 1.29 (inactive). As to GCCAUUCACUUAAUUCAGUTT against H2ac8, the z-score is -1.32 (inactive). With GGAGAGCAAGGAGAACCAATT against Itga7, the z-score is 1.35 (inactive).

CCACUGAUAACUCGAUUUGTT against Nrp1: the z-score was -0.228 (inactive). With GGACCUUUUUUGUUCAAAATT against Rasd1, the z-score was 0.157 (inactive).

Consider “GGCACUGCUAUUAACUACATT against 4933414I15Rik”, for which the z-score was -0.906 (inactive). GGUUUGUGGAUGACAACGGTT against Mtf1: the z-score is 0.216 (inactive).

For the sequence GGCAAGAUGCACAAGACUUTT against Cacna1s, the z-score is 2.6 (active). As for GCAACAACCACCAAAUCUATT against Prol1, the z-score is -1.53 (inactive). With GGAACUUUUUAAGAUGCGUTT against Ranbp1, the z-score is -0.36 (inactive).

Take GGUGACAAAGGUGUUAGAATT against Itpkc: the z-score is -0.252 (inactive). On to GCUAAUCGGAUGCUGAAGCTT against Psmb7, for which the z-score is 0.71 (inactive). For GGCACAAGAGCAAAGGCUUTT against Gmppb, the z-score is -0.575 (inactive). For GGCAGUUUCUUCUUCCAAATT against H1f1, the z-score is 2.89 (active). As to GCCCUAUCUACGAUGAAAATT against Scamp2, the z-score is -0.197 (inactive). For the sequence GGCAAUACGUGAAGAAAAATT against Baz1a, the z-score was -0.493 (inactive).

For the sequence GCUUAAGCAGUGAUAAUAATT against B230317F23Rik, the z-score was -1.65 (inactive). Take GGUGAGAUAGGUCUAGUUGTT against Col10a1: the z-score was -0.273 (inactive). In the case of “GCCGGAAUCAAGAUUAUCATT against Foxm1”, the z-score was -2.04 (active).

In the case of GGCUUUUGAAGCCAUCAAGTT against Mrpl57, the z-score is -1.2 (inactive).

For the sequence GCGGUUCUAAGGAUACCGATT against Txndc17, the z-score was 2.52 (active). Consider GGAUGUUUGGACCAAUCACTT against Iba57, for which the z-score was -0.962 (inactive).
